# Most compounds without a hit are left out; they make up all but 3.4% or so of the library.
# GPR151 activ: activates the human receptor GPR151; Q8TDV0; PathHunter beta-arrestin GPR151 cells, luminescence; hit rate 1% among 650,000; AID 1508602; activation, % at 11.2 µM; in the data active = activation above about 4.9%;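 note: 0% = median of compound wells and 100% = cells with positive control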
# FBW7 act: human FBW7 E3 ligase activation, primary screen; Q969H0; AlphaScreen FBW7–phospho-cyclin E peptide binding, activator screen; normalized activity (activation), % at 26.1 µM; hit rate 0.13% among 650,000; in the data active = normalized activity above about 1.9%;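 note: purified mutant Fbw7 with reduced substrate affinity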
# TEAD-YAP block: TEAD-YAP interaction inhibition; HEK-TIYL cells, TEAD-Gal4/YAP UAS-luciferase luminescence; inhibition, % at 9.12 µM; hit rate 1.4% among 640,000; AID 1259422; in the data active = inhibition above about 32%;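 note: 0% = median of test compound wells and 100% = reference inhibitor wells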
# MITF primary: blocks human microphthalmia-associated transcription factor. O75030. AlphaScreen MITF homodimerization, bead proximity signal. inhibition, % at 2.6 µM. hit rate 0.91% among 650,000. AID 1259374; in the data active = inhibition above about 50%;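 note: 0% = vehicle wells with protein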
# GPR151 conf act: human GPR151 activation, confirmation screen. shares compounds with GPR151 activ. GPR151 PathHunter beta-arrestin cells, luminescence, 90 min; % of EA-reagent control over plate median. activation, % at 11.2 µM. 6,700 tested, under 10 active. AID 1508609;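 active = mean percent activation across replicates above the confirmation screen cutoff of 4.91%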
# GPR119 counter: activates human GPR119 in a GPR151 counter-screen. shares compounds with GPR151 activ. GPR119 PathHunter beta-arrestin cells, luminescence, 90 min; 0 = compound-well median, 100 = enzyme-acceptor control. activation, % at 11.2 µM. hit rate 0.3% among 6,700. AID 1508611;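 active = mean percent activation in the counterscreen above 29.09%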;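 note: counterscreen on off-target GPR119 to flag nonselective hits from the GPR151 activator screen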
# Starred values were filed as active, the others as inactive; . = no result given; ! = not confirmed by another sample.
SMILES,GPR151 activ,FBW7 act,TEAD-YAP block,MITF primary,GPR151 conf act,GPR119 counter
N#Cc1ccccc1CSc1ncnc2sccc12,5.1*,0,1,4,1,11
N#CC1=C(N)Oc2n[nH]c(-c3cccc([N+](=O)[O-])c3)c2C1c1ccccc1OC(=O)N1CCOCC1 (configuration not stated),1,0,12,40,.,.
COc1ccc(N2C(=O)NC(=O)/C(=C\c3ccc(F)cc3)C2=O)cc1,5.5*,0,2,-5,1,16
CC1(C)CC(=O)C(C=Nc2ccc(NC3=C(C#N)C(=O)CC(C)(C)C3)cc2)=C(O)C1,7.1*,0,-1,16,1,-2
COc1ccc(CN2CCCCC2)cc1OC,0,0,7,9,.,.
O=c1c2ccccc2nc(SCc2cc(F)ccc2F)n1CCc1ccccc1,-1,0,-13,-3,.,.
CCn1cc(CN2CCCC(CNC(=O)c3ccc(-c4ccccc4)cc3)C2)cn1 (configuration not stated),6.0*,0,9,8,0,-4
CCOC(=O)C1=C(C)N(c2ccc(OC)cc2)C(=O)/C1=C\c1ccc(Br)cc1,1,0,1,-3,.,.
CC1(C)CC2(CCO1)OC(=O)CC2C(=O)NCc1ccccc1 (configuration not stated),5.6*,0,-5,-10,0,6
Cc1ccc(C)c(Nc2nc(NCc3ccco3)nc3nccnc23)c1,-2,0,-1,0,.,.
CC(=O)C(Sc1ccc2nnc(-c3ccc(F)cc3)n2n1)C(=O)N(C)C (configuration not stated),0,0,14,12,.,.
Cc1c(C(=O)N2CCCCCC2)sc2ncn(Cc3ccccc3Cl)c(=O)c12,8.5*,0,1,-4,0,6
Cc1ccc(-n2cc(-c3ccccc3)c3c(NCCCO)ncnc32)cc1,-1,0,-8,12,.,.
O=C(Nc1ccc2oc(-c3ccc(Br)cc3)nc2c1)c1ccc2c3c(cccc13)CC2,0,0,-8,7,.,.
O=C(O)CCCC(=O)N1N=C(c2c(-c3ccccc3)c3cc(Cl)ccc3[nH]c2=O)CC1c1ccccn1 (configuration not stated),2,0,3,4,.,.
COc1cc2nc(Nc3ccc4ncccc4c3)nc(Nc3ccc4c(c3)OCO4)c2cc1OC,7.7*,0,1,5,0,-7
CCOCCCNCc1ccccc1OCc1ccccc1,13*,0,0,-13,-1,-6
CCSc1nc2ccc(I)cc2c(=O)n1CC,0,0,-14,10,.,.
C/C(=N\Nc1nnc2c(n1)[nH]c1ccccc12)c1ccc([N+](=O)[O-])cc1,5.9*,0,-26,7,0,-16
CC(C)c1cc(CNC(=O)c2cc(COc3ccc4ncccc4c3)on2)on1,0,0,18,12,.,.
CCOC(=O)C1CCN(C(=O)/C=C/c2cccc([N+](=O)[O-])c2)CC1,6.6*,0,-7,0,0,1
Cc1ccc(NC(=O)c2cccc(I)c2)cc1[N+](=O)[O-],4.9*,0,-24,-15,1,-7
O=C(CN1CCC(N2CCCCC2)CC1)Nc1ccc2c(c1)OCCO2,2,0,-6,7,.,.
Cc1ccc(CNCc2ccco2)cc1,7.0*,0,0,24,1,8
Nc1c(C(=O)Nc2ccccc2)sc2nc3c(cc12)CCC3,2,0,30,-8,.,.
SMILES,GPR151 activ,FBW7 act,TEAD-YAP block,MITF primary,GPR151 conf act,GPR119 counter
CN(Cc1nccs1)C(=O)CN1Cc2ccccc2OC(c2ccccc2F)C1 (configuration not stated),6.6*,1,2,3,1,12
CC(NC(=O)Nc1ccccc1C(F)(F)F)c1nc(-c2cccnc2)n[nH]1 (configuration not stated),0,0,-2,-12,.,.
COc1ccccc1/C=C(\NC(=O)c1ccccc1)C(=O)Nc1cccc(C(C)=O)c1,5.8*,0,2,12,-1,-9
COc1ccc([N+](=O)[O-])cc1NC(C)C,5.0*,0,8,-1,0,-3
Cc1cccc(-n2c(CNC(=O)c3ccc(S(=O)(=O)N4CCOCC4)cc3)nnc2SCC(=O)Nc2nccs2)c1,-1,0,2,-4,.,.
O=C(NCc1ccccn1)c1ccc2c(=O)n(Cc3ccc(Cl)cc3)c(=S)[nH]c2c1,1,0,-11,-9,.,.
CCc1ccccc1NC(=O)Cn1c(-c2nonc2N)nc2ccccc21,1,0,7,-1,.,.
CCN(C(=S)NCCOC)c1cccc2ccccc12,14*,1,-6,16,-2,-13
COc1ccc(Cl)cc1/C=C1/C(=O)ON=C1C,0,0,10,35,.,.
CCN(c1ccccc1)c1cc(N2CCCCC2)c2nonc2c1[N+](=O)[O-],0,0,-1,3,.,.
CC(O)c1nc2ccccc2n1Cc1cccc(Cl)c1 (configuration not stated),5.2*,0,7,-8,1,9
COc1ccc(NC(=O)CN2C(=O)C(c3ccccc3)Oc3cccnc32)cc1OC (configuration not stated),6.3*,0,-3,-4,0,0
COCCNC(=O)c1cnc2ccccn12,-1,0,18,21,.,.
Cn1nc(CC(=O)Nc2ccc3c(c2)OCO3)c2ccccc2c1=O,0,0,26,0,.,.
O=P(CCCO)(c1ccccc1)c1ccccc1,10*,0,-3,30,1,15
CC(=O)c1ccc(Nc2c(-c3ccccc3)c(=O)c2=O)cc1,5.4*,0,8,23,0,-8
COc1cncc(-c2cnc(Nc3ccc(N4CCOCC4)cc3)c3nccn23)c1,0,0,5,13,.,.
C/C=C/C(=O)N(CC)c1ccccc1C,6.1*!,0,0,8,2,10
CCN1CCN(C2=NS(=O)(=O)C(c3ccc(C)cc3)=C2C)CC1,12*,0,-1,12,0,8
Cc1ccc2oc(-c3cccc(NC(=S)NC(=O)c4ccc(Cl)cc4)c3C)nc2c1,5.3*,0,-32,2,0,4
CCCNc1nc(-c2ccccc2)nc2c1ncn2-c1ccccc1,-1,0,2,4,.,.
Cc1[nH]n(-c2ccccc2)c(=O)c1/C=N/NC(C)(C)C,-1,-1,0,-17,.,.
CC1(Cc2ccc(S(C)(=O)=O)cc2)C(=O)Nc2ccc(-c3cccnc3)cc21 (configuration not stated),0,1,19,45,.,.

# Screening data deposited in PubChem by The Scripps Research Institute Molecular Screening Center.
